EPAC2 agonist: EPAC2 (human) agonism; Q8WZA2; EPAC2 activation, biochemical qHTS; response scale: 100% = 6.5 mM cAMP response; Potency, µM (doses to about 154 µM), for the others: at the highest dose activation, usual class: activators; hit rate 0.079% among 360,000; AID 720711; further: nearly all actives have a fitted effect of over 50% in size
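In this primary screen, activation is scored as increased exchange of BODIPY-GDP from Rap1B by 100 nM EPAC2, with 50 uM GDP as competitor. Signal is normalized to the 6.5 mM cAMP agonist control.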
EPAC2 antag: antagonists of human EPAC2; EPAC2 GEF exchange of Rap1B-BODIPY-GDP, fluorescence; Potency, µM (titrated, usually from 114 µM), for the others: top-dose activity, negative = inhibition, usual class: inhibitors; hit rate 0.18% among 360,000; further: on the % scale 0 is the no-effect control and ±100 the full control effect; nearly all actives have a fitted effect of over 45% in size
USP1 inh: inhibitors of human USP1/UAF1 deubiquitinase. O94782. recombinant USP1/UAF1, Ub-Rhodamine cleavage fluorescence. Potency, µM (titrated, usually from 57.1 µM), without a hit: top-dose activity change, negative = inhibition, most hits filed as inhibitors. hit rate 0.23% among 390,000; further: on the % scale 0 is the no-effect control and ±100 the full control effect; nearly all actives have a fitted effect of over 60% in size
Target sequence (O94782 whole entry, looked up): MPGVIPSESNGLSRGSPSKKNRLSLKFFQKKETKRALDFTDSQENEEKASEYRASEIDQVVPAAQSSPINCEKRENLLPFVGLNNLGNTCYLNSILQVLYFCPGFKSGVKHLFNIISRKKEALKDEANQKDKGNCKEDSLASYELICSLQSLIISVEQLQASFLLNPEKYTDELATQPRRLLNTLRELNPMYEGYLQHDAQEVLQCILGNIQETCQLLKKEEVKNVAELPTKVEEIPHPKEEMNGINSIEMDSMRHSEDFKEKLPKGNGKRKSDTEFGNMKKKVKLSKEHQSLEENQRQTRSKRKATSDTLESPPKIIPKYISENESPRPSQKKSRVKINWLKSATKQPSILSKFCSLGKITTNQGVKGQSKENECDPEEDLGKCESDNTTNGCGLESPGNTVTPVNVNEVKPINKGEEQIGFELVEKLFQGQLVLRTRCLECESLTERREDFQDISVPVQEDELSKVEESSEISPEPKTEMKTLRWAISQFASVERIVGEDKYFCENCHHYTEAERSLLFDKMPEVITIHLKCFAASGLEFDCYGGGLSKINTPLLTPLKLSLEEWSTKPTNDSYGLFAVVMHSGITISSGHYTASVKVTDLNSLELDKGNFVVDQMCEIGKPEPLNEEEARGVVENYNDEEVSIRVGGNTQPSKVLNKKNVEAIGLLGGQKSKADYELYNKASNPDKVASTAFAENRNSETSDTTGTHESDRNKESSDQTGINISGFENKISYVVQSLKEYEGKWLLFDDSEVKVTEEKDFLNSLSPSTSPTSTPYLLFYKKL
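In this screen, compounds sit with the deubiquitinase complex (1nM) for 15 min at room temperature before Ub-Rho is added at 150nM final. Fluorescence rise is then followed for 6 reads every 60 seconds.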
EPAC1 antag: blocks human EPAC1 exchange factor; AID 720709; EPAC1 GEF assay, Rap1b-BODIPY-GDP exchange fluorescence; Potency, µM (titrated, usually from 115 µM), inactives show at the highest dose activity change, negative = inhibition, hits mostly inhibitors; hit rate 0.14% among 360,000;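 further: plate controls were vehicle for no effect and positive control for full effect; nearly all actives have a fitted effect of over 50% in size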
EPAC1 agonist: agonists of human EPAC1 | Potency, µM (titrated, usually from 154 µM), for the others: top-dose activation, hits mostly activators | O95398 | EPAC1 agonist qHTS, biochemical assay; response scale: 100% = response to 6.5 mM cAMP | AID 720707 | hit rate 0.073% among 360,000; further: nearly all actives have a fitted effect of over 60% in size
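Fluorescent GDP-exchange assay: 100 nM EPAC1 with 250 nM Rap1B preloaded with BODIPY-GDP and 50 uM GDP; compounds tested as concentration series, 5 min at room temperature, then read every 5 min for 30 min (ex 480/em 540 nm); normalized to 6.5 mM cAMP.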
Active calls of the source: *; i = inactive; ? = inconclusive; nt = no result shown; + = active, no number. This is a sample that favours compounds with a hit; in the whole collection about 0.45% have one here. The call rests on the fitted dose curve; in most records, active means well fitted curve in the direction sought with a large enough effect; inconclusive means small, poorly fitted or top-dose-only effect, or another doubt; inactive means no such curve, though single readings can be large; an effect the other way counts as inactive or inconclusive. Potency means the concentration at half of the fitted maximal effect.

SMILES	EPAC2 agonist	EPAC2 antag	USP1 inh	EPAC1 antag	EPAC1 agonist
CCOC(=O)c1c(C)c(-c2ccccc2)n(CC(=O)NC2CCCCCC2)c1C	nt	nt	-12%	nt	nt
Cc1ccc(C)c(N2CCN(C(=O)C3CCCN(S(=O)(=O)c4ccc5c(c4)oc(=O)n5C)C3)CC2)c1 (configuration not stated)	nt	nt	-26%	nt	nt
CCc1cnc2c(c1SCC(=O)c1ccc(OC)cc1)c(=O)n(C)c(=O)n2C	nt	nt	-20%	nt	nt
CCOc1cc(/C=C(\C#N)C(=O)Nc2cccc(C(=O)O)c2)ccc1OCc1ccccc1Cl	-2%	-27%	?	-22%	8%
COC(=O)CSc1nc2sc3c(c2c(=O)n1-c1ccc(C)cc1)CC(C(C)C)OC3 (configuration not stated)	nt	nt	+	nt	nt
O=C(N/N=C/c1ccc(-c2ccc(S(=O)(=O)Nc3ncccn3)cc2)o1)c1cc2ccccc2cc1O	1%	-12%	?	13µM*	-1%
CCc1ccc(S(=O)(=O)/N=C2/C=C(Sc3ncn[nH]3)C(=O)c3ccccc32)cc1	10%	40µM*	1.8µM*	?	1%
O=C(O)C(c1ccccc1)N1C(=O)/C(=C\c2ccc(O)c(O)c2)SC1=S (configuration not stated)	-2%	22µM*	?	32µM*	-3%
CCOc1ccccc1NC(=O)Nc1cc(C(=O)NCc2ccc(C)cc2)ccc1N1CCCC1	nt	nt	-16%	nt	nt
CCS(=O)(=O)N1CCCc2cc(C(=O)Nc3cc([N+](=O)[O-])ccc3C)ccc21	nt	nt	-2%	nt	nt
O=c1oc(-c2ccccc2)c(-c2ccccc2)c2ccccc12	4%	45µM*	-23%	-19%	4%
CC1=C(c2ccc(C)cc2)S(=O)(=O)NC1=NCCCN1CCN(c2ccccc2F)CC1	nt	nt	17%	nt	nt
O=C(CS(=O)(=O)c1ccccc1)Nc1ccc(Cl)cn1	5%	0%	-22%	16%	10%
Cc1cc(=O)c2cc(C(=O)Nc3ccc(F)cc3)ccc2[nH]1	nt	nt	-8%	nt	nt
CCN(CC(=O)Nc1ccccc1C(F)(F)F)C(=O)CCOc1ccccc1C	10%	1%	-11%	-15%	45µM*
N#C/C(=C/c1ccc(N2CCOCC2)o1)c1nc2ccccc2[nH]1	100µM*	46%	25µM*	-7%	89µM*
COc1ccccc1CNc1nc(-c2ccco2)nn1C(=O)c1ccccc1[N+](=O)[O-]	nt	nt	-17%	nt	nt
NC(=O)c1sc(=S)n2c1[nH]c(=O)c1sccc12	-4%	40µM*	-21%	?	10%
CCOC(=O)c1c(C)oc2c1C(=O)c1ccccc1C2=O	9%	6%	?	-3%	-2%
O=c1[nH]c(=S)[nH]c2c1C(c1ccc(Br)cc1)c1c([nH]c(=S)[nH]c1=O)O2	3%	1%	?	35µM*	-7%
COc1cc(/C=C(\C#N)C(=O)c2c[nH]c3ccccc23)cc(OC)c1O	18%	-5%	28µM*	-21%	-1%
CCN1CCc2c(sc(NC(=O)CSc3ccccc3)c2-c2nc3ccccc3s2)C1	nt	nt	i	nt	nt
COc1cc(NC(=O)C2CCN(S(=O)(=O)c3c(C)noc3/C=C/c3c(C)cc(C)cc3C)CC2)cc(OC)c1	nt	nt	-25%	nt	nt
CCCCN1C(=O)/C(=C/C=C2\SCCN2C)SC1=S	10%	-20%	-22%	-5%	21%
COc1ccc(NS(=O)(=O)c2ccc(O)c(NC(=O)c3cc4c(C)nn(-c5ccc(F)cc5)c4s3)c2)cc1	-8%	-4%	?	50µM*	-17%
SMILES	EPAC2 agonist	EPAC2 antag	USP1 inh	EPAC1 antag	EPAC1 agonist
COc1cc2c(cc1OC)C(c1ccccc1)N(C(=O)c1ccco1)CC2 (configuration not stated)	15%	10µM*	-3%	-30%	-4%
CC(CNC(=O)C1CCN(Cc2cc3ccccc3n2Cc2ccccc2)CC1)c1ccccc1 (configuration not stated)	nt	nt	-7%	nt	nt
N=c1c(S(=O)(=O)c2ccc(Br)cc2)cc2c(=O)n3ccccc3nc2n1C1CCCC1	-1%	79µM*	-1%	-6%	1%
Cc1sc(N)c(C(=O)c2ccccc2Cl)c1C	7%	32µM*	-23%	19%	9%
CCN1/C(=C/C=C/c2oc3ccc(-c4ccccc4)cc3[n+]2CC)Oc2ccc(-c3ccccc3)cc21	63µM*	i	nt	303%	40µM*
Cc1nnc(Sc2cc(NCCO)c([N+](=O)[O-])c3nonc23)s1	-5%	3%	-26%	-1%	4%
CN(C)c1cc(Cl)c2nonc2c1N	2%	-1%	32µM*	50µM*	10%
Cc1ccc(OCC(=O)Nc2cccc(C(=O)OCc3cc(=O)n4nc(C)sc4n3)c2)cc1	nt	nt	-4%	nt	nt
Cc1[nH]cnc1CN1CCc2c(c3ccccc3n2C)C1=O	0%	15%	35µM*	-16%	-14%
CCN(CC)c1ccc(C(=O)O)cc1	0%	-10%	3%	?	-1%
Cc1cccc(-c2noc(-c3cccnc3NCc3ccco3)n2)c1	nt	nt	-17%	nt	nt
COc1cccc(C(=O)N(Cc2ccco2)c2ccccn2)c1	nt	nt	1%	nt	nt
Cc1c(C(=O)NC(C)c2ccccc2)sc2ncnc(N(C)C3CCCCC3)c12 (configuration not stated)	nt	nt	-7%	nt	nt
CCOc1ccccc1NS(=O)(=O)c1c(-c2ccc(C)cc2)csc1C(=O)OC	nt	nt	-28%	nt	nt
Cc1cccc(N2CCN(C(=O)Cn3nc(Cc4cccnc4)c4ccccc4c3=O)CC2)c1C	nt	nt	-1%	nt	nt
Cc1cc(C)c(S(=O)(=O)/N=C2/C=C(SCC(=O)O)C(=O)c3ccccc32)cc1C	9%	-15%	25µM*	?	20%
COCCCn1c(=O)/c(=C\c2ccccc2OC(C)C)s/c1=C(/C#N)C(=O)Nc1ccc(C(=O)O)cc1	-5%	-7%	-14%	19%	112µM*
O=C1NN(c2ccc(Cl)cc2)C(=O)/C1=C\c1ccc(-c2cccc(C(=O)O)c2)o1	0%	-3%	?	?	2%

Compound activity from PubChem BioAssay.
